# Assays:
# [1] = biological target: T1, Serine/threonine-protein kinase TBK1 (Homo sapiens) (UniProt Q9UHD2); settings: at 1 µM;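 note: values are mean inhibition of TBK1, screened as part of the GSK published kinase inhibitor set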
# T1 sequence (whole entry): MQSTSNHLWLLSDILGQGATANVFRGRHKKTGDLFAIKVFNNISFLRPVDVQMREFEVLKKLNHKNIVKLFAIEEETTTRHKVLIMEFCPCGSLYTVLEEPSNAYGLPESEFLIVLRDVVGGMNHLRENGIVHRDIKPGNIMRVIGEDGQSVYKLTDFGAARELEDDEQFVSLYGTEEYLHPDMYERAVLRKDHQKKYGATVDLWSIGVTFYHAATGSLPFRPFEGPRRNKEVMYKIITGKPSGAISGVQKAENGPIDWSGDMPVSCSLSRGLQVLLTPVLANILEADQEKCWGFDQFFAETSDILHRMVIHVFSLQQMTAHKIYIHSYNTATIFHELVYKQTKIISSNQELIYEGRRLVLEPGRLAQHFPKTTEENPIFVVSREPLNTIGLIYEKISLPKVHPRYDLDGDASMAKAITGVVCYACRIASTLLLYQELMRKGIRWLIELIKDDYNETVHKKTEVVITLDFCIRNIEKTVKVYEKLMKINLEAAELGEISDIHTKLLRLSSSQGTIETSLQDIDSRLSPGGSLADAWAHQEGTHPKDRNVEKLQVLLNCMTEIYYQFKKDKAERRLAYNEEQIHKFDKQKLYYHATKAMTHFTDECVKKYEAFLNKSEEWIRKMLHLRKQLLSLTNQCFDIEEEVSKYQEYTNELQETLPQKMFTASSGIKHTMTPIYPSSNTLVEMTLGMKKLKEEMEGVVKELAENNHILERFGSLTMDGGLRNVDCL
# [2] = biological target: T2, Testis-specific serine/threonine-protein kinase 1 (Homo sapiens) (UniProt Q9BXA7); settings: at 0.1 µM
# T2 sequence (whole entry): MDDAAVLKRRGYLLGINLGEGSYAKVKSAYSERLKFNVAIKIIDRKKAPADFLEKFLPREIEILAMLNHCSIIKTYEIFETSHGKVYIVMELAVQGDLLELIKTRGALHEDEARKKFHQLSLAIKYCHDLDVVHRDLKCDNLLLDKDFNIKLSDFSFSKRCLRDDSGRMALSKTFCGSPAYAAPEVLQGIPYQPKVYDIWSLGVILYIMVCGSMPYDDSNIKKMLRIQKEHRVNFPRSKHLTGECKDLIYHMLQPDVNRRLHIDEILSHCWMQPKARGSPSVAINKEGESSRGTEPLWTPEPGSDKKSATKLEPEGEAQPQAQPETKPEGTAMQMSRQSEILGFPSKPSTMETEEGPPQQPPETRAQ
# [3] = biological target: T2, Testis-specific serine/threonine-protein kinase 1 (Homo sapiens); settings: at 1 µM
# [4] = biological target: T3, Testis-specific serine/threonine-protein kinase 2 (Homo sapiens) (UniProt Q96PF2); settings: at 0.1 µM
# T3 sequence (whole entry): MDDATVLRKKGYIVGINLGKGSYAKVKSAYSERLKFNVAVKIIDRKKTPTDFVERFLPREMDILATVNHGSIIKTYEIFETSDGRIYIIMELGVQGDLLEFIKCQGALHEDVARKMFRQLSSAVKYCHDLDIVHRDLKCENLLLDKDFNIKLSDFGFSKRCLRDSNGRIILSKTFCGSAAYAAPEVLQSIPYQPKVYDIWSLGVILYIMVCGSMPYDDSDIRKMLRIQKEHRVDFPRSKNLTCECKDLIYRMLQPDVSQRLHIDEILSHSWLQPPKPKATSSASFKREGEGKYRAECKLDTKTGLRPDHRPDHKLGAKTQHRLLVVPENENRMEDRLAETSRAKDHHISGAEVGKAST
# [5] = biological target: T3, Testis-specific serine/threonine-protein kinase 2 (Homo sapiens); settings: at 1 µM
# [6] = biological target: Casein kinase I isoform alpha (Homo sapiens) (UniProt P48729); settings: at 0.1 µM
# Sequence of Casein kinase I isoform alpha (Homo sapiens) (P48729 2-337 limits assumed): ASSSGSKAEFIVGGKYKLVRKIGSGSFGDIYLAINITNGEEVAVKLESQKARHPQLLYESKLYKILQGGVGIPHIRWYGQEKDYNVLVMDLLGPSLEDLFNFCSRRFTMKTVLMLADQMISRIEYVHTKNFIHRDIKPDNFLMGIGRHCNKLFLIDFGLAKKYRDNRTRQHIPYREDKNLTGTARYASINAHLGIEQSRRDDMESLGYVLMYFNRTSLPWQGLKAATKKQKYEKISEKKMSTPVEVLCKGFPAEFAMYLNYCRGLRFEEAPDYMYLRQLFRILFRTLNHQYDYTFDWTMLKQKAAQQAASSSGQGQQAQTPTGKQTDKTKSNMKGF
# [7] = biological target: Casein kinase I isoform alpha (Homo sapiens) (UniProt P48729); settings: at 1 µM
# [8] = biological target: Casein kinase I isoform gamma-1 (Homo sapiens) (UniProt Q9HCP0); settings: at 0.1 µM
# Sequence of Casein kinase I isoform gamma-1 (Homo sapiens) (Q9HCP0 whole entry, looked up, canonical isoform): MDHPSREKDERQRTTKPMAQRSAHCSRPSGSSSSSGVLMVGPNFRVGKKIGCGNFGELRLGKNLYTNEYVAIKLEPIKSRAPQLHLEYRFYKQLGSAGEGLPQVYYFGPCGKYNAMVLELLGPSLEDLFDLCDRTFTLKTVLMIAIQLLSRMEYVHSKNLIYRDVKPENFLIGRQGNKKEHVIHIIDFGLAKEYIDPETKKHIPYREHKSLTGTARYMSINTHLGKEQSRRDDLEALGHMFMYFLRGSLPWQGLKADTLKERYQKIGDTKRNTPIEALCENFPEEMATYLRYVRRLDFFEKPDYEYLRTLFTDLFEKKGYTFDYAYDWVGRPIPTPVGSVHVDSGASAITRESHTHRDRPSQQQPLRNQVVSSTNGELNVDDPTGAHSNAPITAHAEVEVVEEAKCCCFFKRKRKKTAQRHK
# [9] = biological target: Casein kinase I isoform gamma-1 (Homo sapiens) (UniProt Q9HCP0); settings: at 1 µM
# [10] = biological target: Casein kinase I isoform gamma-2 (Homo sapiens) (UniProt P78368); settings: at 0.1 µM
# Sequence of Casein kinase I isoform gamma-2 (Homo sapiens) (P78368 whole entry, looked up, canonical isoform): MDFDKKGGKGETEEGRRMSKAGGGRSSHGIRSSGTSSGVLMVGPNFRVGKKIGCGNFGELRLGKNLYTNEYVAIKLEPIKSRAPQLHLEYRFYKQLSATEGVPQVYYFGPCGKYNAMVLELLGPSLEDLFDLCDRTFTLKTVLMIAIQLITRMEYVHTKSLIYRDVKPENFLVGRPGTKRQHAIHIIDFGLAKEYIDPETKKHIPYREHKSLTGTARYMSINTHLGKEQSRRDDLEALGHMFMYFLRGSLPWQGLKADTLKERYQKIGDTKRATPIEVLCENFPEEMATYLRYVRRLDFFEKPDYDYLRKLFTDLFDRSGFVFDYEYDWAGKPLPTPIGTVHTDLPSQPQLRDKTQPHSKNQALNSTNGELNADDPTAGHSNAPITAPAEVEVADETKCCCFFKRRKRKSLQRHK
# [11] = biological target: Casein kinase I isoform gamma-2 (Homo sapiens) (UniProt P78368); settings: at 1 µM
# [12] = biological target: Casein kinase I isoform gamma-3 (Homo sapiens) (UniProt Q9Y6M4); settings: at 0.1 µM
# Sequence of Casein kinase I isoform gamma-3 (Homo sapiens) (Q9Y6M4 whole entry, looked up, canonical isoform): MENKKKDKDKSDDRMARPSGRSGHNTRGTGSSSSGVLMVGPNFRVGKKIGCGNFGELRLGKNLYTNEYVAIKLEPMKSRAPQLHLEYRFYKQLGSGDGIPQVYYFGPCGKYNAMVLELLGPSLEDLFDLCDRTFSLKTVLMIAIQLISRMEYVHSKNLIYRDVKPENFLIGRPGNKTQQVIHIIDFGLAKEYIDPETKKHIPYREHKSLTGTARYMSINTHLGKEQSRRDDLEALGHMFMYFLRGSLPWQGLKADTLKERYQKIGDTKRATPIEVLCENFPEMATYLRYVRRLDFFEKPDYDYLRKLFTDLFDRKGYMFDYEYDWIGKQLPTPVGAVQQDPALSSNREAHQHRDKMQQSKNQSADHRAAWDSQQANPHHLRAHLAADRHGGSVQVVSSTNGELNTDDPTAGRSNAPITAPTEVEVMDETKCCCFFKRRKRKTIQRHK
# [13] = biological target: Casein kinase I isoform gamma-3 (Homo sapiens) (UniProt Q9Y6M4); settings: at 1 µM
# [14] = biological target: Cyclin-dependent kinase 1 (Homo sapiens) (UniProt P06493); settings: at 0.1 µM
# Sequence of Cyclin-dependent kinase 1 (Homo sapiens) (P06493 whole entry, looked up): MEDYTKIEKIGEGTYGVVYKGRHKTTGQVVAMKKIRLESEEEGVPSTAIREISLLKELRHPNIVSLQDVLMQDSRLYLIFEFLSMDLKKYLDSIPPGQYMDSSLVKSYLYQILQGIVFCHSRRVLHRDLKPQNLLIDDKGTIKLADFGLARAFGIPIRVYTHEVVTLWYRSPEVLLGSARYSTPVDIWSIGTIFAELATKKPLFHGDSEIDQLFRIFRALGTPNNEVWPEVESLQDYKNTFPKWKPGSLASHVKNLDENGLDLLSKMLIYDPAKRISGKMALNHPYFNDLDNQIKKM
# [15] = biological target: Cyclin-dependent kinase 1 (Homo sapiens) (UniProt P06493); settings: at 1 µM
# [16] = biological target: Cyclin-dependent kinase 2 (Homo sapiens) (UniProt P24941); settings: at 0.1 µM
# [17] = biological target: Cyclin-dependent kinase 2 (Homo sapiens) (UniProt P24941); settings: at 1 µM
# [18] = biological target: Cyclin-dependent kinase 2 (Homo sapiens) (UniProt P24941); settings: at 0.1 µM; remark: listed apart in the source
# [19] = biological target: Cyclin-dependent kinase 2 (Homo sapiens) (UniProt P24941); settings: at 1 µM; remark: listed apart in the source
# [20] = biological target: CDK3/Cyclin E (Homo sapiens) (UniProt P24864+Q00526); settings: at 0.1 µM;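 note: reported percentages are mean inhibition values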
# Sequence of CDK3/Cyclin E (Homo sapiens) (P24864 whole entry, looked up): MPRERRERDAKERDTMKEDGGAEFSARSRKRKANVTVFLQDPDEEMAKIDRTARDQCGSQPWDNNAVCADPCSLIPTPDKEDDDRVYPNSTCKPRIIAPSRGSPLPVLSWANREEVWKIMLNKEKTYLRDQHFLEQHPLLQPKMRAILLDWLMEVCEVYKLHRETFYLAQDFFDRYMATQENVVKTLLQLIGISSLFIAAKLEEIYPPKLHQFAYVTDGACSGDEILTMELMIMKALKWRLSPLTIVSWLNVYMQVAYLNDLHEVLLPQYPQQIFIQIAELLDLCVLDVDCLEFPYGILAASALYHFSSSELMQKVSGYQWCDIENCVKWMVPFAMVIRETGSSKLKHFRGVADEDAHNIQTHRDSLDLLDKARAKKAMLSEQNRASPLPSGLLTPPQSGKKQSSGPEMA
# Sequence of CDK3/Cyclin E (Homo sapiens) (Q00526 whole entry, looked up): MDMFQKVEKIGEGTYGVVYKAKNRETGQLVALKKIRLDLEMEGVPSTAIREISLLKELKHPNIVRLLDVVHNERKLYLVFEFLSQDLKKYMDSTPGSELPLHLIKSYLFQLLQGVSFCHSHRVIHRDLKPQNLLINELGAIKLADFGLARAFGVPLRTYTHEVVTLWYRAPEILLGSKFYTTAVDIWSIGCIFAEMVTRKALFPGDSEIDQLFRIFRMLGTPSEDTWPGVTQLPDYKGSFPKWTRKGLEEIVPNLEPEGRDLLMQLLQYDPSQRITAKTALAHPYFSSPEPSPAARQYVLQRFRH
SMILES,inhibition [1],inhibition [2],inhibition [3],inhibition [4],inhibition [5],inhibition [6],inhibition [7],inhibition [8],inhibition [9],inhibition [10],inhibition [11],inhibition [12],inhibition [13],inhibition [14],inhibition [15],inhibition [16],inhibition [17],inhibition [18],inhibition [19],inhibition [20]
CCCN1CCC(Oc2cc(Nc3nc(Nc4cccc(F)c4C(N)=O)c4cc[nH]c4n3)c(OC)cc2Cl)CC1,2.35%,21.3%,57.3%,7.49%,26.8%,0.93%,12.1%,-0.95%,8.29%,-0.58%,6.61%,-0.08%,20.9%,-0.34%,0.53%,1.48%,5.95%,-0.16%,0.71%,0.11%
COc1ccc(COc2ccc(Cc3cnc(N)nc3N)cc2OC)cc1,2.86%,0.44%,-1.27%,-0.95%,-0.65%,0.49%,0.48%,-0.8%,-0.45%,-2.36%,0.05%,-0.67%,0.85%,1.89%,1.42%,–,–,–,–,2.3%
CC1=C(C(=O)Nc2ccc3[nH]ncc3c2)C(c2ccc(Cl)c(Cl)c2)CC(=O)N1 (stereo unspecified),0.46%,2.84%,-0.6%,1.93%,-1.29%,-1.74%,1.97%,0.83%,1.68%,0.32%,1.4%,-0.44%,1.59%,-0.56%,-1.08%,0.45%,4.04%,-0.59%,3.25%,-0.69%
CN1CCC(C(=O)Nc2n[nH]c3nnc(-c4ccccc4)cc23)CC1,3.05%,5.87%,6.95%,3.85%,6.08%,2.13%,4%,5.08%,5.43%,3.51%,6.16%,2.15%,4.71%,1.44%,9.39%,1.83%,5.99%,5.55%,7.79%,5.12%
COc1cc(C=NNc2ncnc3c2cnn3-c2ccccc2)ccc1O,21.5%,5.71%,1.92%,1.3%,-1.3%,4.04%,6.98%,1.27%,3.26%,2.04%,18.1%,1.55%,5.99%,6.11%,35.8%,6.03%,42.1%,2.88%,13.7%,2.09%
Fc1cccc(COc2ccc(Nc3ncnc4sc(-c5cccs5)cc34)cc2Cl)c1,2.3%,0.6%,1.28%,0.22%,0%,-0.37%,2.33%,0.39%,-0.08%,0.42%,0.26%,-0.15%,0.1%,0.75%,1.12%,-0.17%,1.85%,3.98%,2.92%,-0.06%
[O-][S+]1CCN(Cc2ccc(-c3ccc4ncnc(Nc5ccc(OCc6ccccc6)c(F)c5)c4c3)o2)CC1,2.87%,1.77%,0.49%,0.63%,-1.37%,2.43%,4.39%,2.09%,3.44%,1.93%,3.2%,1.87%,3.97%,0.66%,0.48%,1.07%,-1.12%,1.88%,2.86%,5.36%
CCn1c(-c2nonc2N)nc2c(N3CCCC3)nccc21,2.54%,0.01%,-0.07%,-0.87%,0.44%,-0.35%,0.23%,-0.72%,-0.83%,-0.88%,-0.7%,-0.94%,-0.62%,0.79%,2.89%,1%,–,0.81%,5.24%,0.91%
COc1cc2ncn(-c3cc(O[C@H](C)c4ccccc4Cl)c(C(N)=O)s3)c2cc1OC,6.39%,4.46%,8.45%,2.71%,4.44%,3%,3.21%,3.26%,3.83%,2.55%,2.68%,2.15%,3.1%,0.89%,6.45%,–,–,–,–,2.71%
Cc1cc(O)cc(C)c1/C=C/c1cncc(-c2nn[nH]n2)c1,5.41%,2.79%,2.61%,1.18%,0.73%,7.75%,10.6%,1.82%,3.8%,0.59%,3.73%,-0.15%,1.13%,-2.89%,-3.31%,-1.42%,2.36%,0.42%,0.7%,2.82%
COc1cc2ncn(-c3cc(OCc4ccccc4C(F)(F)F)c(C(N)=O)s3)c2cc1OC,13.6%,2.93%,6.32%,2.18%,2.55%,1.38%,3.61%,0.9%,2.06%,–,1.15%,-0.01%,1.63%,-4.16%,-1.4%,-2.45%,1.5%,0.41%,4.83%,-1.21%
Cc1nn(C)c2cc(N(C)c3ccnc(Nc4cccc(S(N)(=O)=O)c4)n3)ccc12,10.3%,3.95%,5.39%,1.61%,2.71%,0.9%,0.72%,2.37%,2.59%,1.72%,2.93%,0.54%,3.06%,0.25%,5.8%,-0.61%,2.33%,2.2%,8.5%,1.91%
CC1=C(C(=O)Nc2ccc3[nH]ncc3c2)C(c2ccc(F)cc2)NC(=O)N1 (stereo unspecified),3.11%,1.04%,1.21%,1.2%,1.4%,0.46%,1.43%,1.54%,2.31%,1.41%,1.77%,0.29%,0.47%,0.21%,-0.93%,3.84%,7.76%,2.47%,9.24%,3.12%
COc1cc2ncn(-c3cc(O[C@@H](C)c4ccccc4Cl)c(C(N)=O)s3)c2cc1OC,27%,3.02%,5.73%,1.37%,1.24%,4.77%,4.44%,4.61%,5.05%,4.07%,5.19%,3.46%,3.53%,-0.28%,2.69%,–,–,–,–,-0.85%

# Source: ChEMBL document CHEMBL1961873, “Compounds: GSK PKIS; Assays: Nanosyn kinase panel” (2012)
